“And” between values parts separate entries of the source, which are not always exact repeats. Equal values may be shown once. The source holds several records for some structures; these can differ, active in one and inactive in another. The source made the active and inactive calls. How the source made its calls: active means hit-call score of the fitted dose curve at least 0.9, where 1 is the maximum; inactive means score below 0.9.
Columns and labels:
[1] = read-out: Interleukin-6 (IL6), IL6 (gene 3569); test: BSK_CASM3C_IL6: BioMAP Diversity Plus: CASM3C Assay for Interleukin-6 (IL6) Biomarker Activity for (AID 2283040); details: primary human coronary artery smooth muscle cells; actives raise or lower the signal
[2] = read-out: Tissue plasminogen activator (tPA), PLAT (gene 5327); test: BSK_BE3C_tPA: BioMAP Diversity Plus: BE3C Assay for Tissue plasminogen activator (tPA) Biomarker Activity (AID 2283041); details: primary human bronchial epithelial cells; actives raise or lower the signal
Procedure, shortened: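 Primary human bronchial epithelial cells in the BE3C system, exposed to compound for 24 h. tPA was quantified by ELISA; DMSO served as baseline, with gain or loss of signal fitted. Cytotoxicity checked in parallel cultures by SRB total-protein staining.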

[3] = read-out: Interleukin-8 (IL8), CXCL8 (gene 3576); test: BSK_CASM3C_IL8: BioMAP Diversity Plus: CASM3C Assay for Interleukin-8 (IL8) Biomarker Activity (AID 2283042); details: primary human coronary artery smooth muscle cells; actives raise or lower the signal;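 further: IL-8 protein level quantified by ELISA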
[4] = read-out: Human Leukocyte Antigen - DR isotype (HLADR), HLA-DRA (gene 3122); test: BSK_CASM3C_HLADR: BioMAP Diversity Plus: CASM3C Assay for Human Leukocyte Antigen - DR isotype (HLADR) Biomarker Activity (AID 2283043); details: primary human coronary artery smooth muscle cells; actives raise or lower the signal;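 further: cell-surface HLA-DR protein level quantified by ELISA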
[5] = read-out: Macrophage colony-stimulating factor (MCSF), CSF1 (gene 1435); test: BSK_CASM3C_MCSF: BioMAP Diversity Plus: CASM3C Assay for Macrophage colony-stimulating factor (MCSF) Biomarker Activity (AID 2283044); details: primary human coronary artery smooth muscle cells; actives raise or lower the signal;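 further: M-CSF protein amount quantified by ELISA after 24 h exposure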
[6] = read-out: Low-density lipoprotein receptor (LDLR), LDLR (gene 3949); test: BSK_CASM3C_LDLR: BioMAP Diversity Plus: CASM3C Assay for Low-density lipoprotein receptor (LDLR) Biomarker Activity (AID 2283045); details: primary human coronary artery smooth muscle cells; actives raise or lower the signal;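 further: LDLR protein level on the cell surface quantified by ELISA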
[7] = read-out: Monocyte Chemoattractant Protein-1 (MCP1), CCL2 (gene 6347); test: BSK_CASM3C_MCP1: BioMAP Diversity Plus: CASM3C Assay for Monocyte Chemoattractant Protein-1 (MCP1) Biomarker Activity (AID 2283046); details: primary human coronary artery smooth muscle cells; actives raise or lower the signal;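 further: MCP-1 level quantified by ELISA 24 h after dosing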
[8] = BSK_CASM3C_Proliferation: Cell Proliferation Assessment in the BioMAP Diversity Plus: CASM3C Assay (AID 2283047); details: primary human coronary artery smooth muscle cells;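 further: sulforhodamine B total protein stain as relative cell number at 560 nm; sub-confluent cells exposed 48 h before staining; fitted both ways against DMSO so gain or loss of cell number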
[9] = read-out: Monokine induced gamma interferon (MIG), CXCL9 (gene 4283); test: BSK_CASM3C_MIG: BioMAP Diversity Plus: CASM3C Assay for Monokine induced gamma interferon (MIG) Biomarker Activity (AID 2283048); details: primary human coronary artery smooth muscle cells; actives raise or lower the signal;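 further: MIG protein level measured by ELISA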
[10] = read-out: serum amyloid A (SAA), SAA1 (gene 6288); test: BSK_CASM3C_SAA: BioMAP Diversity Plus: CASM3C Assay for serum amyloid A (SAA) Biomarker Activity (AID 2283049); details: primary human coronary artery smooth muscle cells; actives raise or lower the signal;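 further: SAA protein level quantified by ELISA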
[11] = BSK_CASM3C_SRB: Viability Assessment in the BioMAP Diversity Plus: CASM3C Assay (AID 2283050); details: primary human coronary artery smooth muscle cells
[12] = read-out: Thrombomodulin, THBD (gene 7056); test: BSK_CASM3C_Thrombomodulin: BioMAP Diversity Plus: CASM3C Assay for Thrombomodulin Biomarker Activity (AID 2283051); details: primary human coronary artery smooth muscle cells; actives raise or lower the signal;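 further: thrombomodulin protein level measured by ELISA 24 h after dosing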
[13] = read-out: Tissue Factor, F3 (gene 2152); test: BSK_CASM3C_TissueFactor: BioMAP Diversity Plus: CASM3C Assay for Tissue Factor Biomarker Activity (AID 2283052); details: primary human coronary artery smooth muscle cells; actives raise or lower the signal;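 further: cell surface tissue factor protein level read by ELISA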
[14] = read-out: Interferon-gamma inducible Protein 10 (IP10), CXCL10 (gene 3627); test: BSK_hDFCGF_IP10: BioMAP Diversity Plus: hDFCGF Assay for Interferon-gamma inducible Protein 10 (IP10) Biomarker Activity (AID 2283053); details: primary human foreskin fibroblasts; actives raise or lower the signal
Procedure, shortened: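 Primary human foreskin fibroblasts exposed to chemicals for 24 h. IP-10 measured by ELISA; changes fitted bidirectionally against DMSO baseline.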

[15] = read-out: Urokinase-type plasminogen activator receptor (uPAR), PLAUR (gene 5329); test: BSK_CASM3C_uPAR: BioMAP Diversity Plus: CASM3C Assay for Urokinase-type plasminogen activator receptor (uPAR) Biomarker Activity (AID 2283054); details: primary human coronary artery smooth muscle cells; actives raise or lower the signal;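 further: cell-surface uPAR protein level quantified by ELISA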
[16] = read-out: Vascular cell adhesion molecule 1 (VCAM1), VCAM1 (gene 7412); test: BSK_CASM3C_VCAM1: BioMAP Diversity Plus: CASM3C Assay for Vascular cell adhesion molecule 1 (VCAM1) Biomarker Activity (AID 2283055); details: primary human coronary artery smooth muscle cells; actives raise or lower the signal;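 further: VCAM-1 protein level quantified by ELISA on the cells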
[17] = read-out: Collagen III, COL3A1 (gene 1281); test: BSK_hDFCGF_CollagenIII: BioMAP Diversity Plus: hDFCGF Assay for Collagen III Biomarker Activity (AID 2283056); details: primary human foreskin fibroblasts; actives raise or lower the signal
Procedure, shortened: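 hDFCGF primary human dermal fibroblasts; 24 h chemical exposure; collagen III by ELISA; bidirectional curve fit vs DMSO baseline (gain or loss of signal).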

[18] = read-out: Epidermal growth factor receptor (EGFR), EGFR (gene 1956); test: BSK_hDFCGF_EGFR: BioMAP Diversity Plus: hDFCGF Assay for Epidermal growth factor receptor (EGFR) Biomarker Activity (AID 2283057); details: primary human foreskin fibroblasts; actives raise or lower the signal
Procedure, shortened: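 Primary human foreskin fibroblasts (hDFCGF system), sampled 24 h after dosing; EGFR quantified by ELISA. Bidirectional fit relative to DMSO baseline; SRB total-protein staining in parallel cultures for cytotoxicity.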

[19] = read-out: Interleukin-8 (IL8), CXCL8 (gene 3576); test: BSK_hDFCGF_IL8: BioMAP Diversity Plus: hDFCGF Assay for Interleukin-8 (IL8) Biomarker Activity (AID 2283058); details: primary human foreskin fibroblasts; actives raise or lower the signal
Procedure, shortened: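 ELISA read-out of IL-8 from primary human foreskin fibroblast cultures taken 24 h after dosing; values are bidirectional fits relative to DMSO vehicle.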

[20] = BSK_hDFCGF_Proliferation: Cell Proliferation Assessment in the BioMAP Diversity Plus: hDFCGF Assay (AID 2283059); details: primary human foreskin fibroblasts;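 further: curves fitted for both rise and fall of signal versus DMSO baseline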
Procedure, shortened: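 This proliferation readout used SRB total-protein staining of human foreskin fibroblasts […], normalized to DMSO with bidirectional curve fitting.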

Measured: AC50

O=C(O)C(F)(F)C(F)(F)C(F)(F)OC(F)(C(F)(F)F)C(F)(F)F
inactive: all assays above

O=C(F)C1(F)C(F)(F)C(F)(F)C(F)(F)C(F)(F)C1(F)F
inactive: all assays above

NC(=O)C(F)(F)C(F)(F)C(F)(F)C(F)F
inactive: all assays above

CO[Si](C)(CCC(F)(F)C(F)(F)C(F)(F)C(F)(F)C(F)(F)C(F)(F)F)OC
inactive: all assays above

O=C(O)C(F)(F)C(F)(F)C(F)(F)OC(F)(F)F
inactive: all assays above

O=S(=O)(Cl)C(F)(F)C(F)(F)C(F)(F)C(F)(F)C(F)(F)C(F)(F)C(F)(F)C(F)(F)F
active: [2] 48.7 µM and 48.8 µM | [20] 7.61 µM
inactive: [1] | [3] | [4] | [5] | [6] | [7] | [8] | [9] | [10] | [11] | [12] | [13] | [14] | [15] | [16] | [17] | [18] | [19] | [20]

O=C(c1ccccc1)c1ccc(O)cc1O
active: [13] 13.6 µM
inactive: all other assays above

OCCCCC(F)(F)C(F)(F)C(F)(F)C(F)(F)F
inactive: all assays above

NCC(F)(F)C(F)(F)C(F)(F)C(F)(F)C(F)(F)C(F)(F)F
inactive: all assays above

CC(C)(C)c1cc(CCC(=O)NCCCCCCNC(=O)CCc2cc(C(C)(C)C)c(O)c(C(C)(C)C)c2)cc(C(C)(C)C)c1O
active: [7] 0.824 µM
inactive: all other assays above

NCC(F)(F)C(F)(F)C(F)(F)C(F)(F)C(F)(F)C(F)(F)C(F)(F)C(F)(F)F
inactive: all assays above

O=S(=O)(O)CCC(F)(F)C(F)(F)C(F)(F)C(F)(F)C(F)(F)C(F)(F)C(F)(F)C(F)(F)F
inactive: all assays above

CN(C(=O)C(F)(F)C(F)(F)C(F)(F)F)[Si](C)(C)C
inactive: all assays above

O=C1c2c(O)ccc(Nc3ccc(CCO)cc3)c2C(=O)c2c([N+](=O)[O-])ccc(O)c21
active: [3] 2.52 µM | [8] 14.5 µM | [11] 4.72 µM | [12] 20 µM | [14] 20 µM | [17] 20 µM | [20] 10.4 µM
inactive: all other assays above

CCN=C1C=CC(=C(c2ccc(N(CC)CC)cc2)c2ccc(N(CC)CC)cc2)c2ccccc21
active: [2] 1.54 µM and 976 nM | [4] 4.2 µM and 3.11 µM | [5] 5.89 µM and 2.3 µM | [7] 4.84 µM and 4.54 µM | [8] 1.09 µM and 1.31 µM | [9] 5.1 µM and 5.25 µM | [10] 371 nM and 1.07 µM | [11] 5.3 µM and 5.29 µM | [12] 1.03 µM and 1.42 µM | [13] 149 nM and 1.21 µM | [14] 1.52 µM and 1.32 µM | [15] 3.87 µM and 3.2 µM | [16] 5.39 µM and 2.81 µM | [17] 1.15 µM and 1.3 µM | [19] 2.89 µM and 2.29 µM | [20] 180 nM and 151 nM
inactive: [1] | [3] | [6] | [18]

O=C1C=CC(=O)N1c1ccc(Cc2ccc(N3C(=O)C=CC3=O)cc2)cc1
inactive: [12] | [18] | [19]
active: [1] 9.64 µM | [2] 3.46 µM | [3] 11 µM | [4] 2.88 µM | [5] 5.07 µM | [6] 2.03 µM | [7] 4.19 µM | [8] 0.688 µM | [9] 5.42 µM | [10] 3.21 µM | [11] 4.31 µM | [13] 3.35 µM | [14] 2.58 µM | [15] 5.3 µM | [16] 2.94 µM | [17] 4.09 µM | [20] 0.162 µM

CC(C)CCCC(C)CCO (stereo unspecified)
inactive: [3] | [12] | [14] | [17] | [18] | [19]
active: [1] 32.5 µM | [2] 26 µM | [4] 32.2 µM | [5] 32.3 µM | [6] 32.1 µM | [7] 31.2 µM | [8] 30.9 µM | [9] 29.7 µM | [10] 29.6 µM | [11] 32.2 µM | [13] 29.9 µM | [15] 31.3 µM | [16] 31.9 µM | [20] 32.8 µM

O=C=NCc1cccc(CN=C=O)c1
inactive: all assays above

COC(F)(C(F)F)C(F)(F)F (stereo unspecified)
inactive: all assays above

CCN(CC)c1ccc(C=O)cc1
active: [13] 5.46 µM
inactive: all other assays above

CCN(CC)c1ccc(N=Nc2ccccc2)cc1
active: [2] 27.7 µM | [4] 31.9 µM | [7] 4.07 µM | [8] 8.48 µM | [11] 20 µM | [12] 11.3 µM | [16] 3.04 µM | [17] 3.65 µM | [20] 8.62 µM
inactive: all other assays above

OC(O)C(F)(F)C(F)(F)F
inactive: all assays above

OCC(O)CC(F)(F)C(F)(F)C(F)(F)C(F)(F)F (stereo unspecified)
inactive: all assays above

Brc1nc2ccccc2s1
active: [20] 31.5 µM
inactive: all other assays above

O=C(O)CCC(F)(F)C(F)(F)C(F)(F)F
inactive: all assays above
